The record followed here is PubChem BioAssay AID1768 (National Center for Advancing Translational Sciences (NCATS), 2009).

About 620 (0.23%) of roughly 270,000 compounds were called active. Not shown: some 12% with an inconclusive outcome. The call rests on the fitted dose curve; in most records, active means well fitted inhibition curve with a large enough effect in the polarisation, with a control signal flat (not every such curve was filed as active); inconclusive means small, poorly fitted or top-dose-only effect, or effect the other way, or a change in a side signal; inactive means no such curve, though single readings can be large or run the other way; the % refers to the polarisation. Shown is part of a subset that was picked to be rich in actives.
Potency means the concentration at half of the fitted maximal effect.

The test deals with Menin (Homo sapiens) (UniProt O00255). Kind of test: qHTS Assay for Inhibitors Targeting the Menin-MLL Interaction in MLL Related Leukemias: Competition With Texas Red Labeled MLL-derived Mutant Peptide. On FP activity change, negative = inhibition: % of control where 0% means no effect. To be noted: fluorescence polarization; series mostly up to 61.6 µM; FP activity change, negative = inhibition: at the top concentration. For orientation: In qHTS, concentration-response curves come from the screen itself.
Sequence of Menin (Homo sapiens) (O00255 whole entry, looked up): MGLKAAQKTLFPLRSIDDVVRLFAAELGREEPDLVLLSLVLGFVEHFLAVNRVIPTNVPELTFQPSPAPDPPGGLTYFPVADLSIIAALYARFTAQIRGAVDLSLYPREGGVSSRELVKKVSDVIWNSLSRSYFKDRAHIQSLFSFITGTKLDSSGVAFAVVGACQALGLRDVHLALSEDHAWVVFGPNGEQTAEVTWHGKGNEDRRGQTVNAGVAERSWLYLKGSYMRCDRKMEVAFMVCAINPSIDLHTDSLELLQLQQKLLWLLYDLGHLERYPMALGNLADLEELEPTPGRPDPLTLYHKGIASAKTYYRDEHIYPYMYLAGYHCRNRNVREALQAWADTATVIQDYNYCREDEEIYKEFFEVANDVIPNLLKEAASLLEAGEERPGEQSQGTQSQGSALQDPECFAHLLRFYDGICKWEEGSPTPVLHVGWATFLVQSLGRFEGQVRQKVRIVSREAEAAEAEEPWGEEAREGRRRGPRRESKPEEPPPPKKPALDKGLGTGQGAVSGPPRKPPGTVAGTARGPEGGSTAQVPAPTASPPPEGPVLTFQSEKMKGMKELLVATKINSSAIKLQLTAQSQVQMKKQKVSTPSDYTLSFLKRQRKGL
Consider `Cc1ccc(SCC(CC(C)C)N2CCN(CCc3ccccc3)CCC2=O)cc1` (stereo not drawn), for which the “FP activity change, negative = inhibition” value is -8.63% (inactive).

On to `C=CCn1c(C23CC4CC(CC(C4)C2)C3)n[nH]c1=S`, for which the “FP activity change, negative = inhibition” value is -20.5% (inactive).

Take `Cc1ccc(S(=O)(=O)N(Cc2ccccc2)c2ccccn2)cc1[N+](=O)[O-]`: the “FP activity change, negative = inhibition” value was -17.7% (inactive).

As for `COc1ccc(-c2ccc(OC)c(C3C4C=CCC(C)C4C(=O)N3Cc3ccccc3)c2)cc1C` (stereo not drawn), the “FP activity change, negative = inhibition” value was -28.8% (inactive).

`COc1ccc(CNC(=O)/C(C#N)=C/c2cccc(OC)c2OC)cc1`: the “FP activity change, negative = inhibition” value is -18.7% (inactive).

Consider `COCCN1C(=O)C(=O)/C(=C(/O)c2ccc(S(=O)(=O)N3CCCCC3)cc2)C1c1ccc(OC)c(OC)c1` (stereo not drawn), for which the “FP activity change, negative = inhibition” value is 8.43% (inactive).

In the case of `CCOC(=O)c1c(N)sc(C(C)=O)c1C`, the “FP activity change, negative = inhibition” value is 12.7% (inactive).

For the compound `CCC(C(=O)OC)n1cnc2scc(-c3ccc(C)cc3)c2c1=O` (stereo not drawn), the “FP activity change, negative = inhibition” value is -3.92% (inactive).

Regarding `CC1CCN(C2=NC(=O)/C(=C/c3ccc(O)cc3)S2)CC1`, the “FP activity change, negative = inhibition” value was -0.925% (inactive).

Regarding `Cc1cc2c(c(=O)n1Cc1ccccc1)C1O[C@](CCCCN3C(=O)c4ccccc4C3=O)(Cc3ccccc31)O2`, the FP activity change, negative = inhibition is 12.4% [at 11.7 µM] (inactive).

`O=c1[nH]n(-c2ccc([N+](=O)[O-])cc2)c(=O)c2ccccc12`: the Potency is 31.6 µM (active).

For the compound `COc1ccc(NC(=O)c2cccc3c2C(=O)N(CC2CCCO2)C3)cc1OC` (stereo not drawn), the “FP activity change, negative = inhibition” value is 20.2% (inactive).

Consider `CCCCNC(=O)c1cn(CC)c2cc(N3CCN(C(=O)c4ccco4)CC3)c(F)cc2c1=O`, for which the “FP activity change, negative = inhibition” value is -13.8% (inactive).

`O=C1OC2(CCCCC2)CC2=C1C1O[C@](c3ccsc3)(Cc3ccccc31)O2`: the FP activity change, negative = inhibition was -0.298% [at 11.7 µM] (inactive).

Regarding `COC(=O)C(CC(C)C)NS(=O)(=O)c1cc(Br)ccc1Br` (stereo not drawn), the “FP activity change, negative = inhibition” value was -7.91% (inactive).

As to `O=C(COC(=O)c1c2c(nc3ccccc13)/C(=C\c1cccs1)CCC2)Nc1ccccc1Cl`, the Potency was 14.1 µM (active).

In the case of `O=C(/C=C/Nc1ccccc1OC(F)(F)F)C(F)(F)F`, the “FP activity change, negative = inhibition” value was 5.87% (inactive).

Take `CC1CC(C)CN(CCCNC(=O)c2csc3c2CCCCC3)C1` (stereo not drawn): the “FP activity change, negative = inhibition” value is -13% (inactive).

In the case of `Cc1c(C)c2ccc(OCC(=O)N3CCN(c4cccc(Cl)c4)CC3)cc2oc1=O`, the “FP activity change, negative = inhibition” value is 7.56% (inactive).

For the compound `COc1cc(C(=O)NC2CCN(Cc3ccccc3)CC2)cc(Cl)c1OC(C)C`, the “FP activity change, negative = inhibition” value was -8.46% (inactive).

In the case of `CCc1ccc(S(=O)(=O)N/N=C\c2ccc([N+](=O)[O-])o2)cc1`, the “FP activity change, negative = inhibition” value was 35.3% (inactive).

`COc1cccc(N2C(=O)CN(Cc3ccccc3)C2=S)c1`: the “FP activity change, negative = inhibition” value is 32.3% (inactive).

Turning to `CCN(CC)/[N+]([O-])=N/Oc1cc(O/[N+]([O-])=N/N2CCCC2CO)c([N+](=O)[O-])cc1[N+](=O)[O-]` (stereo not drawn), the “FP activity change, negative = inhibition” value was 0.381% (inactive).

Regarding `CC(CC(=O)N1CCN(c2ccccc2)CC1)S(=O)(=O)c1ccc2c(c1)NC(=O)CS2` (stereo not drawn), the “FP activity change, negative = inhibition” value is 2.06% (inactive).

As to `Cc1noc(C)c1-c1ccc2ncnc(NCc3ccc4[nH]ccc4c3)c2c1`, the “FP activity change, negative = inhibition” value is 28.6% (inactive).

On to `CCn1c(Cc2ccc(OC)cc2)nnc1SCC(=O)Nc1ccc(N2CCOCC2)cc1`, for which the “FP activity change, negative = inhibition” value is 3.37% (inactive).

In the case of `COc1ccc(CNc2ncnc3ccc(-c4cccnc4)cc23)c(OC)c1`, the “FP activity change, negative = inhibition” value is -6.79% (inactive).

Consider `COC(=O)c1ccc(CN2C(=O)NC(c3ccccc3)(c3ccccc3)C2=O)o1`, for which the “FP activity change, negative = inhibition” value is -16.5% (inactive).

As for `O=C(NCCc1ccccc1Cl)C1CCC(=O)N(CCCc2ccccc2)C1` (stereo not drawn), the “FP activity change, negative = inhibition” value was -5.76% (inactive).

`C/C(=N\NC(=O)c1ccoc1C)c1ccccc1O`: the “FP activity change, negative = inhibition” value was 4.06% (inactive).

As for `CC(C)CNS(=O)(=O)c1ccc(CCC(=O)NCc2ccc(Cl)cc2)cc1`, the “FP activity change, negative = inhibition” value is -21.7% (inactive).

Turning to `COCCNC(=O)COc1ccc(N(C)S(=O)(=O)c2ccc3ccccc3c2)cc1`, the “FP activity change, negative = inhibition” value was 0.697% (inactive).

Turning to `Cc1c(CN2CC[C@@H](N3CCN(c4ccccn4)CC3)[C@H](O)C2)[nH]c2ccc(F)cc12`, the “FP activity change, negative = inhibition” value was -9.78% (inactive).

Take `CCOc1ccc(NC(=O)C2CCN(C(=O)N3CCOc4ccccc43)CC2)cc1`: the “FP activity change, negative = inhibition” value was -10.2% (inactive).

`Cc1c(C)c2c(OCC(=O)NCCCO)cc3c(c2oc1=O)CCC(C)(C)O3`: the “FP activity change, negative = inhibition” value is -20.7% (inactive).

Consider `CN(C)c1ccc(N/C=C/C(=O)C(F)(F)F)cc1`, for which the Potency is 28.2 µM (active).

Regarding `COc1cc(/C=C2\SC(=O)NC2=O)ccc1OCc1ccc(Cl)nc1`, the “FP activity change, negative = inhibition” value was 3.5% (inactive).

Consider `CCn1c(=N)c(C(=O)NCCCOC)cc2c(=O)n3cccc(C)c3nc21`, for which the “FP activity change, negative = inhibition” value was -13.2% (inactive).

With `O=C(O)Cc1ccc(NC(=O)c2cccs2)cc1`, the “FP activity change, negative = inhibition” value was 34.4% (inactive).

In the case of `O=S(=O)(NC1CCCCC1N1CCN(c2ccccc2F)CC1)c1ccccc1` (stereo not drawn), the “FP activity change, negative = inhibition” value was -1.78% (inactive).

As for `COC(=O)c1sc(=S)n(-c2ccccc2)c1N`, the “FP activity change, negative = inhibition” value was 4.57% (inactive).

Consider `O=C(O)C1CC=CC2CCN(C3CCCCC3)C(=O)C21` (stereo not drawn), for which the “FP activity change, negative = inhibition” value was 2.51% (inactive).

For `COc1cc(C(=O)NCc2ccncc2)cc(Br)c1OCc1ccccc1`, the “FP activity change, negative = inhibition” value was 51.3% (inactive).
